# Laboratory results published in PubChem BioAssay (Tox21).
# Results filed as inconclusive are left out. Active and inactive are the calls of the source. Calls follow the shape of the dose curve; as a rule, active = well fitted inhibition curve with a large enough effect in the repeat runs; inconclusive = weak or mixed curves; inactive = no such curve, though single readings can be large or run the other way.
# Target: Cytochrome P450 3A4 (Homo sapiens) (UniProt P08684)
# Assay: Cytochrome P450 Family 3 Subfamily A Member 4 (CYP3A4) small molecule antagonists: luciferase reporter qHTS assay (AID 1671201); also: nearly all actives have a fitted effect of over 50% in size
# Conditions: P450-Glo CYP3A4 enzyme, luciferin luminescence, 1 h; series mostly up to 115 µM; activity change, negative = inhibition: at the top concentration
# In short: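 CYP3A4 activity was followed with a P450-Glo proluciferin substrate. Test compounds in DMSO were preincubated 10 min; NADPH regeneration then ran 1 h, and light output was read 20 min after detection reagent.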
# % is scaled to controls: 0 for no effect and ±100 for the full control effect; potency is read from the fitted curve at half-maximal effect.
# Cytochrome P450 3A4 (Homo sapiens), sequence (P08684 whole entry, looked up): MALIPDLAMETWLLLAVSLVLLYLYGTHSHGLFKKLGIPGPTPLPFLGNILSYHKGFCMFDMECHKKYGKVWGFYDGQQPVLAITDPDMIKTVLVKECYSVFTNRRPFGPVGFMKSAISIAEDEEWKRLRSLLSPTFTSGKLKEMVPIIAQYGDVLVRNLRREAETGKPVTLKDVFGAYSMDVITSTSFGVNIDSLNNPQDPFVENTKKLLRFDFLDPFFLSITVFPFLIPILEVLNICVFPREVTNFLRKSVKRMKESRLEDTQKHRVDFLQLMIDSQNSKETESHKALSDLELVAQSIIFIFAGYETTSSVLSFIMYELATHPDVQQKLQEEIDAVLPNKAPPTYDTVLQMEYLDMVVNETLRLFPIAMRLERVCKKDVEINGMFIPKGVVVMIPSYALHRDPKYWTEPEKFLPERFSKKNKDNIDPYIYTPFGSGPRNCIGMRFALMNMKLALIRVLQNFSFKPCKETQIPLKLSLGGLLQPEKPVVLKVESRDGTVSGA
Structure (SMILES),"activity change, negative = inhibition",Potency
CCCCS,6.73% (inactive),
CNC(C)=O,2.08% (inactive),
COC(=O)c1ccc(C(=O)O)cc1,24.1% (inactive),
CN(C)c1cc(NC(=O)CNC(C)(C)C)c(O)c2c1C[C@H]1C[C@H]3[C@H](N(C)C)C(=O)C(C(N)=O)=C(O)[C@@]3(O)C(=O)C1=C2O,-7.18% [at 52.9 µM] (inactive),
c1cc2ccc3ccc4ccc5cccc6c(c1)c2c3c4c56,-22.2% [at 4.07 µM] (inactive),
CCc1ncc(C)[nH]1,-3.68% (inactive),
CCCCOCCCC,0.619% (inactive),
C/C(=N\O)c1ccc(OCC(=O)N2CCCCC2)cc1,-22.8% [at 52.9 µM] (inactive),
CCCCCCCCCCCCCC(=O)OCC,11% (inactive),
CCCCc1ccc(Cl)cc1,0.103% (inactive),
CC(C)(C)OC(=O)c1ccccc1C(=O)O,-2.89% (inactive),
CCCCCCCCCCCCCCCC/C=C/C1CC(=O)OC1=O (stereo not drawn),,15.4 µM (active)
Cc1ccc(O)c(C(=O)c2ccccc2)c1,,32 µM (active)
CC(C)(C)OC=O,27.4% (inactive),
C=CCn1cc[n+](C)c1,6.48% (inactive),
CC(=O)OC/C=C(/C)CCC=C(C)C,2.14% (inactive),
C=CCCCCCCCCOC(C)=O,-1.13% (inactive),

Structure (SMILES),"activity change, negative = inhibition",Potency
Cc1ccc(N)nc1,5.02% (inactive),
O=C(O)/C=C(\CC(=O)O)C(=O)O,12.2% [at 52.9 µM] (inactive),
NNC(=O)CCCCC(=O)NN,,11.2 µM (active)
O=C1c2ccccc2C(=O)N1CO,-3.5% (inactive),
COC(=O)c1ccc(NC(C)=O)cc1OC,9.83% [at 52.9 µM] (inactive),
Cc1nnc(C(=O)NC(C)(C)c2nc(C(=O)NCc3ccc(F)cc3)c(O)c(=O)n2C)o1,-1.64% [at 52.9 µM] (inactive),
C=C(C)C(=O)OCCOC1CC2CC1C1C=CCC21 (stereo not drawn),-24.7% (inactive),
CCO/C=C1\N=C(c2ccccc2)OC1=O,0.302% (inactive),
CCCCN(CCCC)CCCCCCN(CCCC)CCCC,-13.2% (inactive),
CC12CCCC=C1C(=O)OC2=O (stereo not drawn),1.47% (inactive),
Nc1cc(S(=O)(=O)O)ccc1O,2.52% (inactive),
NC[C@H]1O[C@H](O[C@H]2[C@H](O)[C@@H](O[C@H]3O[C@H](CO)[C@@H](O)[C@H](N)[C@H]3O)[C@H](N)C[C@@H]2N)[C@H](N)[C@@H](O)[C@@H]1O,6.04% [at 23.6 µM] (inactive),
C=CCCCCCCCCCCCCCC,-5.46% [at 23.6 µM] (inactive),
CC(C)(C)c1ccc(N)cc1,,28.3 µM (active)
CC(C)(O)CCCC1=CCC(C=O)CC1 (stereo not drawn),,67.5 µM (active)
CC1(C)C(=O)C(C)(C)C1=O,1.76% (inactive),
